# The full ranking holds about 68,000 sequences; the median of “fluorescence intensity (a.u.)” is about 9,100, and the highest 2% start at about 16,000. Only a selection was taken, and the highest values are over-represented in it overall.
# Target: OsWRKY34 (Oryza sativa, UniProt Q0JBA9 1-250)
# Experiment: protein-binding microarray (RPBM); PBS, 2% BSA, 51.3 ng/ul salmon testes DNA, 50 uM zinc acetate, 200 nM TF, 25 C, 1 h; high values mean tight binding
# Conditions: protein: recombinant; tags: N-terminal polyhistidine and DsRed monomer fusion (pET32a); label: CyDye5-dUTP incorporated in the synthesized complementary strand; 3' TTTTT single-stranded linker to array surface; dsDNA, one strand shown
# Outline: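 The binding signal for each feature is its fluorescence intensity in arbitrary units. An Axon 4000B scanner was used to read a custom Agilent array that had been made double-stranded with Cy5-dUTP primer extension, blocked with 2% BSA, incubated at 25 °C for 1 h with 200 nM protein in PBS, 2% BSA, salmon testes DNA and 50 µM zinc acetate, and washed. The protein was an N-terminal polyhistidine–DsRed transcription factor fusion from E. coli BL21-CodonPlus, purified on Ni–NTA.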
# Sequence of OsWRKY34 (Q0JBA9 entry or part of it): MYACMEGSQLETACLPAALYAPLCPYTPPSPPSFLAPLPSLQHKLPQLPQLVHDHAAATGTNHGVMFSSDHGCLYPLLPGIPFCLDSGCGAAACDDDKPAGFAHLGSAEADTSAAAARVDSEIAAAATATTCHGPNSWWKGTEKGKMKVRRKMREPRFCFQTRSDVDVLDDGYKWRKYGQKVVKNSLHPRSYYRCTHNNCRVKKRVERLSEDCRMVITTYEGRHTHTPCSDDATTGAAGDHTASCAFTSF
row,Sequence,binding signal
1,ACAAATCCTGGTCATTTCTTGACCGTATGAATTCTAGAAACGGAGTCACCTAGTGCAG,9650 fluorescence intensity (a.u.)
2,AAGGGGATCGGAGATGCCGCTGGGCAAGTACTACTGCGACCGGAGTCACCTAGTGCAG,29900 fluorescence intensity (a.u.)
3,CCCCTATTTAGCCGCGCCATTTTCCCCTCGCTAGCTGTGTCGGAGTCACCTAGTGCAG,8400 fluorescence intensity (a.u.)
4,CTCTCTTGCCTCTCCTGTCTCTTTCTCGGATTTTTCTCATCGGAGTCACCTAGTGCAG,9020 fluorescence intensity (a.u.)
5,CTCGTCATTGTTCCCATGTTTTTCTATTTCATTTCTAATTCGGAGTCACCTAGTGCAG,9350 fluorescence intensity (a.u.)
6,GACGCCGTTGACTTTTTGACCAACGTTTGACCTTTCGTCTCGGAGTCACCTAGTGCAG,31400 fluorescence intensity (a.u.)
7,TTATCAAATTCCGATCAAATCATTCCTCGTCGGCGTCCATCGGAGTCACCTAGTGCAG,8880 fluorescence intensity (a.u.)
8,ATCCCCGTGTTCTCCCCACACAAACCTTCGCGCCGCCCATCGGAGTCACCTAGTGCAG,9540 fluorescence intensity (a.u.)
9,TGGGTGGGTGCGGCGTGGAGTGACGTGGCGGCGGGTGTGGCGGAGTCACCTAGTGCAG,8590 fluorescence intensity (a.u.)
10,CTCCATTCTTGTTTGTTCCTTCTTTGCTTTCAGCTGCTTTCGGAGTCACCTAGTGCAG,15000 fluorescence intensity (a.u.)
11,ATGTTGACTCGTTTGCCTGTGTTCCTCTTGCTGCTATTCACGGAGTCACCTAGTGCAG,19200 fluorescence intensity (a.u.)
12,TGCTTGTGGTTTGTATGGAGTTTGGGTGAAGTGTCACGTACGGAGTCACCTAGTGCAG,9660 fluorescence intensity (a.u.)
13,GTGAGGACGGCCTGCGGGTGCATGCGGGCGCAACAAGTAGCGGAGTCACCTAGTGCAG,17500 fluorescence intensity (a.u.)
14,CCCTCCTCTCCGCGCGCGCCACCTGTCCATCCGCGCGGAGCGGAGTCACCTAGTGCAG,8970 fluorescence intensity (a.u.)
15,ATGTTTGACGCCGTTGATATTTTAGCACATGTTTGACTGTCGGAGTCACCTAGTGCAG,11400 fluorescence intensity (a.u.)
16,GGCTTACCCAAGAATAACGATCCAACTTGGGGAGGGAGGGCGGAGTCACCTAGTGCAG,10000 fluorescence intensity (a.u.)
17,GGCGCCGTCGTCTTCTTTCCCACGCCGCCGCCGCCGTCAACGGAGTCACCTAGTGCAG,8600 fluorescence intensity (a.u.)
18,TAGCATGACCTTTCACCCATACATATGAGCTACTTCTCTTCGGAGTCACCTAGTGCAG,9280 fluorescence intensity (a.u.)
19,GGCATTTGGGTGTTATGCATGCCGGCCGGCCCGTACGTACCGGAGTCACCTAGTGCAG,11700 fluorescence intensity (a.u.)
20,TGTTCTGGTTCGGATCTGAGCGGGTGTTGGGTGTTTTCAACGGAGTCACCTAGTGCAG,9230 fluorescence intensity (a.u.)
21,TTTCGGTTTTGCTACTTCACATGCGCATATTTTTGGAGGGCGGAGTCACCTAGTGCAG,9330 fluorescence intensity (a.u.)

row,Sequence,binding signal
1,TAGATGACGCCGTTGATTTTTTTCTCACATATTTGACCATCGGAGTCACCTAGTGCAG,10700 fluorescence intensity (a.u.)
2,GTGGGTTTTTTTTTTTGGTTTGTTTCTTCCTCTGGCCATTCGGAGTCACCTAGTGCAG,19800 fluorescence intensity (a.u.)
3,TATTAGTGGTATATATCCCTATCAGTCATTCTGCTTGCTTCGGAGTCACCTAGTGCAG,9260 fluorescence intensity (a.u.)
4,GGTCCATCACTCCAAGGTCAGTGCTTTTTTATTTACTCTACGGAGTCACCTAGTGCAG,14600 fluorescence intensity (a.u.)
5,TACATCATCTAGTGTTGCAGCAGCAGTGTGTGTAAGAGGACGGAGTCACCTAGTGCAG,28500 fluorescence intensity (a.u.)
6,GGTGGGTGTTTTAATGTGACATGATATTTGTGGTTGGGTTCGGAGTCACCTAGTGCAG,21700 fluorescence intensity (a.u.)
7,AGGTTATAAGACGTTTTGACTTTGGTTAAAGTCAAACTACCGGAGTCACCTAGTGCAG,9600 fluorescence intensity (a.u.)
8,GTTCCAGCCGCGTTTCCTCTCGCGGCGGCCTCGCCATTTCCGGAGTCACCTAGTGCAG,9070 fluorescence intensity (a.u.)
9,TGCCGCTGCCGCCGTGTGCCCGAGCGAGCCCACGCCCACACGGAGTCACCTAGTGCAG,8340 fluorescence intensity (a.u.)
10,ATGACATGTCATGGGACTTACTTTACATGGTTTTGAATACCGGAGTCACCTAGTGCAG,8140 fluorescence intensity (a.u.)
11,ATTTCTAACTTTTTTTCCCATTGTTTTGTTTGTCTTATTTCGGAGTCACCTAGTGCAG,8920 fluorescence intensity (a.u.)
12,TCGATTGGGGATTGGGGATTGGGGATCAGGAGGGATGGGGCGGAGTCACCTAGTGCAG,20900 fluorescence intensity (a.u.)
13,CCTCGGCCTATAGTGTTGGGTTTGGGTGTTGGTTTTTCCCCGGAGTCACCTAGTGCAG,15600 fluorescence intensity (a.u.)
14,GGAGGCATGATGGCGGCATGGTGGAGGGTGGGGTGACGTGCGGAGTCACCTAGTGCAG,12000 fluorescence intensity (a.u.)
15,CAACCTCTCCGGGGCGGGGCTGGCCGGCGAGCTGGCGGCGCGGAGTCACCTAGTGCAG,9150 fluorescence intensity (a.u.)
16,TTTCTTTTGCATTTTCCCTGTTCCATATCGTTTTTTTCTCCGGAGTCACCTAGTGCAG,8560 fluorescence intensity (a.u.)
17,GTGTTAGGTGCTGAGATTTTTGTACTTGCTTTATTATTTTCGGAGTCACCTAGTGCAG,8860 fluorescence intensity (a.u.)
18,ATTTTCTACTCTTTTGGTCCCACTAGTCATAGACTCTTTTCGGAGTCACCTAGTGCAG,10800 fluorescence intensity (a.u.)
19,ATGCCATTTTTCCCGTTTGTTGCAATTGCAAAACATTTTTCGGAGTCACCTAGTGCAG,8580 fluorescence intensity (a.u.)
20,CCCTTGACAGCACAGAGGCAACAGCAAAACACACTCTCATCGGAGTCACCTAGTGCAG,8580 fluorescence intensity (a.u.)
21,CCCTTTCCTTTTCTTTTTTTTTCTCATTTTATCCACAATTCGGAGTCACCTAGTGCAG,9870 fluorescence intensity (a.u.)

row,Sequence,binding signal
1,TTGCTTCCTTTGTCCTTACTGACATTATTACCTCAGAGACCGGAGTCACCTAGTGCAG,8870 fluorescence intensity (a.u.)
2,GCGCTCCCGTCGTTGTCTCCGCTGCTTTGTTTCTCGTCGCCGGAGTCACCTAGTGCAG,11600 fluorescence intensity (a.u.)
3,CCGCTCTGATTCGCAAACTATAACACCAAACAAACGGGCGCGGAGTCACCTAGTGCAG,20100 fluorescence intensity (a.u.)
4,TCCTTAGCTTCCTTCTGTCGACTTGTCTATTCTTTTTTTCCGGAGTCACCTAGTGCAG,17700 fluorescence intensity (a.u.)
5,GTTTTTTTTTTTCCTTTCACTTCCTTCCTGGGCTTTATTTCGGAGTCACCTAGTGCAG,17300 fluorescence intensity (a.u.)
6,TCGACAATGTCACTCCATCATATCATGGCCAAAATATAACCGGAGTCACCTAGTGCAG,8140 fluorescence intensity (a.u.)
7,GATGTACTGAACTGTTTTTTTTTTCGTTTTTAATTTCTAGCGGAGTCACCTAGTGCAG,8550 fluorescence intensity (a.u.)
8,CTCGTCGTCTCCTCCGCTCCTTGCGCCATCTCGCGGCTGACGGAGTCACCTAGTGCAG,11500 fluorescence intensity (a.u.)
9,AAATTAACCACACTCGCGCCGCCATTCTCTTCTTCTTCTTCGGAGTCACCTAGTGCAG,20600 fluorescence intensity (a.u.)
10,TGTATTTGACTGTTACTGCTTTTGGATTTTGTTTCATTTTCGGAGTCACCTAGTGCAG,17500 fluorescence intensity (a.u.)
11,AGCTATTTTACATGTTATTTTTTCATTGTTATCGTACTAACGGAGTCACCTAGTGCAG,10500 fluorescence intensity (a.u.)
12,CTCTCATGTATATACATTAATTATGTTTTTGTCCCCATTTCGGAGTCACCTAGTGCAG,9950 fluorescence intensity (a.u.)
13,GTTTTGATTGGCATATGGTCCCTCCAATCCGTGTAATTGTCGGAGTCACCTAGTGCAG,8320 fluorescence intensity (a.u.)
14,CTCTACTATCGATCTTTTTTCCACGTCGGTCGCGGCTTTTCGGAGTCACCTAGTGCAG,9580 fluorescence intensity (a.u.)
15,GAGGAGGTTGGGTTCTTGATCGGTGTCGGATTTTTGGTTGCGGAGTCACCTAGTGCAG,10800 fluorescence intensity (a.u.)
16,AGTACTCCCTCCGTTTCTAAATATTTGACACCGTTGACTTCGGAGTCACCTAGTGCAG,12700 fluorescence intensity (a.u.)
17,CCTCCGTTTCAAAATATTTGACACCGTTGACTTTTTAGTACGGAGTCACCTAGTGCAG,14100 fluorescence intensity (a.u.)
18,ACCCGTCTCTCTTTCTTTCTTTCTCTCTCTCCTGTGTTTTCGGAGTCACCTAGTGCAG,8600 fluorescence intensity (a.u.)
19,TTCATCTCACGTACTGTTCTTTTGCCTCTCGCTAGCTCGTCGGAGTCACCTAGTGCAG,9220 fluorescence intensity (a.u.)
20,AGCGATGGTGGTGGTGGTGGTGGTGGTGGCTGGGTTGCTTCGGAGTCACCTAGTGCAG,28200 fluorescence intensity (a.u.)
21,ATGCCCTGTTACCTGTGTGTGATTTCTTTGTGCTCCATAACGGAGTCACCTAGTGCAG,17600 fluorescence intensity (a.u.)

row,Sequence,binding signal
1,GTCCGCTTCCATTGGGAGCGCGGCTACTGGCTGGGTTTACCGGAGTCACCTAGTGCAG,8770 fluorescence intensity (a.u.)
2,AATTTTCTTAAAATTTGAGGTTTAGTTTGACTTTCTTTTTCGGAGTCACCTAGTGCAG,9400 fluorescence intensity (a.u.)
3,TTTTTTTCTCTTTCTTTTTTCTTTTCTTCGTTTTCTTTCACGGAGTCACCTAGTGCAG,9230 fluorescence intensity (a.u.)
4,ATATTTGGTTTTTTTTCGTACTTTTTTTCGCCCGGTTTTTCGGAGTCACCTAGTGCAG,20800 fluorescence intensity (a.u.)
5,TGTCTCAACAACAAGCTCTGTGTGCTGCAGTGTCATTCCACGGAGTCACCTAGTGCAG,8160 fluorescence intensity (a.u.)
6,AATGGTTTGGTTGTTGTTTTTTTTAAAAAAAACTTTCAGGCGGAGTCACCTAGTGCAG,8170 fluorescence intensity (a.u.)
7,GTCGTTGACTTTTTAACCACAACGTTTGACCATTCGTCTTCGGAGTCACCTAGTGCAG,21800 fluorescence intensity (a.u.)
8,TGCACACATGCACACACGCGCGCGCTGCTGCTGCTGCTGACGGAGTCACCTAGTGCAG,8160 fluorescence intensity (a.u.)
9,CCTCCCTTGTTTTCTGTACCAATACGTGATGCACCGGTCTCGGAGTCACCTAGTGCAG,8440 fluorescence intensity (a.u.)
10,CGATTGCCATTGTTCGTGTGTTTTTTCTTGTCTCTTTCCGCGGAGTCACCTAGTGCAG,11000 fluorescence intensity (a.u.)
11,TAGCTTTGGCACCTTGCGCGCGCGTACACAGCCGCTTAAGCGGAGTCACCTAGTGCAG,8550 fluorescence intensity (a.u.)
12,ATTGGTCGTCTTGCTGAGCTCTCGTACTTGGATCTCTCTACGGAGTCACCTAGTGCAG,11100 fluorescence intensity (a.u.)
13,TTAGGGGTAGGCTAGAGATTGATTGGGGCTTATATGATAACGGAGTCACCTAGTGCAG,19700 fluorescence intensity (a.u.)
14,CCTCATCACTCGCTTCTCCTTGCTTACACACCATCCCATCCGGAGTCACCTAGTGCAG,8310 fluorescence intensity (a.u.)
15,TTGACCTTTTCTCACATGTTTAACCATTCGTCTTATTTAACGGAGTCACCTAGTGCAG,13500 fluorescence intensity (a.u.)
16,GCAAACTTTATTGCTCCGCGTTCTTCCTTTCTCTGTGTTTCGGAGTCACCTAGTGCAG,8910 fluorescence intensity (a.u.)
17,TTGGGGTTGGACCGGTTTTCATCTGTTCTTGTCCTGAGAGCGGAGTCACCTAGTGCAG,10800 fluorescence intensity (a.u.)
18,CAGTTTCATCCCTAGGTGGTGGTGGCGGTGCGTGGAGTGACGGAGTCACCTAGTGCAG,16600 fluorescence intensity (a.u.)
19,TGTGCTGTGTGGTGTACTGGTGTGTGGGCTTAATAATTGTCGGAGTCACCTAGTGCAG,14200 fluorescence intensity (a.u.)
20,TTTTTTTATTCGTGTCTGAAAATCATTTCCGATATCCGGTCGGAGTCACCTAGTGCAG,8470 fluorescence intensity (a.u.)
21,TCACCACCACCATCACAACCCAATCCCAATCCAAACCACCCGGAGTCACCTAGTGCAG,8530 fluorescence intensity (a.u.)
